In PubChem BioAssay one finds composite z-score and z-score data, which are given here for 8 molecules.

Assay [1] concerns Wnt5a (protein binding on small-molecule microarray). As to the kind of experiment: small molecules binding Wnt5a protein – biophysical, small-molecule microarray, 635/667 nm fluorescence, primary screen (AID 1142).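 Also: fluorescence read at 667 nm with signal to noise per printed feature.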 The conditions noted are these: 635 nm fluorescence, higher = more signal.
A short description of assay [2]: ATP-based viability of Huh7 replicon cells – cell-based, CellTiter-Glo luminescence, basal, 48 h, cytotoxicity control for HCV replication inhibitor project, primary screen (AID 1143).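 Also: Huh7 hepatoma cells carrying a hepatitis C replication reporter with no stimulus; test concentration not given here.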 The conditions noted are these: higher = more signal, called active from +8 up or from −8 down.
A short description of assay [3]: Pseudomonas biofilm growth suppression – PAO1 strain, BacTiter-Glo luminescence, LB-PBS, primary screen (AID 1144). The conditions noted are these: P. aeruginosa PAO1 biofilm, 12 h, higher = more signal.
Assay [4] can be described thus: basal CRE-LacZ reporter activity in PC12 – cell-based, unstimulated, primary screen (AID 1145). The following applies: no forskolin, luminescence, 4.5 h, higher = more signal, called active from +8 up or from −8 down.
Assay [5] in a line: forskolin-driven CRE-LacZ activity in PC12 – cell-based, CRE-LacZ reporter, forskolin-stimulated, primary screen (AID 1146).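 Also: PC12 cells with 6xCRE LacZ reporter stimulated by forskolin 10 µM; beta-galactosidase reporter signal reflecting CREB driven transcription.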 The following applies: luminescence, 4.5 h, higher = more signal, called active from +8 up or from −8 down.
The target in assay [6] is Streptavidin (Streptomyces avidinii) (UniProt P22629). As to the kind of experiment: compounds binding control protein streptavidin – biophysical, small-molecule microarray, 635/667 nm fluorescence, artefact control for SMM compound annotation, primary screen (AID 1147).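 Also: signal reflects streptavidin binding to arrayed compounds as a control protein.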 The following applies: higher = more signal.
Streptavidin (Streptomyces avidinii), sequence (P22629 whole entry, looked up): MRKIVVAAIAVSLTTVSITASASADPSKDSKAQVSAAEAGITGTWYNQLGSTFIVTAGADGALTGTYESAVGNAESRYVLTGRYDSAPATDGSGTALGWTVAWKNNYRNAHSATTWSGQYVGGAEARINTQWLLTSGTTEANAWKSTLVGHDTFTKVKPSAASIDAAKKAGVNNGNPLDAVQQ
The nature of assay [7]: probe aInhba binding on compound microarray – biochemical, small-molecule microarray, 635/667 nm fluorescence, primary screen (AID 1148).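 Also: score merges 667nm spot fluorescence with signal-to-noise for antibody binding to printed compounds.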 The following applies: higher = more signal.
For assay [8], the target named is Torsin-1A (Homo sapiens) (UniProt O14656). As to the kind of experiment: TOR1A wild-type binding on microarray – cell lysate, small-molecule microarray, lysate, 635/667 nm, primary screen (AID 1149). The conditions noted are these: COS7 hTOR1A-WT lysate, 635 nm fluorescence, higher = more signal.
Torsin-1A (Homo sapiens), sequence (O14656 whole entry, looked up): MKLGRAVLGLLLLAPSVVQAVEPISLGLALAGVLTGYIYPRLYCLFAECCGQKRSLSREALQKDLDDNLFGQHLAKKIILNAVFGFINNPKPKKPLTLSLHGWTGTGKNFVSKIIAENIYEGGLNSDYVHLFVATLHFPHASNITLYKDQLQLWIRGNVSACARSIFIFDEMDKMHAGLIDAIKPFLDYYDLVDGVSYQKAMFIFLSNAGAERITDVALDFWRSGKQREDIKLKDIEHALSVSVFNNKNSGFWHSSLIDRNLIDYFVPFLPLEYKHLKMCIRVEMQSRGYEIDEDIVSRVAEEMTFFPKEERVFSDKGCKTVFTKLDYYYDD
The target is the same in assay [9]. Briefly: torsin A mutant lysate binding on microarrays – cell lysate, small-molecule microarray, COS7 lysate, 635/667 nm fluorescence, primary screen (AID 1150).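 Also: score pools 667 nm emission and signal to noise measuring lysate protein binding.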 The following applies: COS7 hTOR1A mutant lysate, 635 nm fluorescence, higher = more signal.
The test system of assay [10] is Sonic hedgehog protein (Shh). As to the kind of experiment: Sonic hedgehog microarray binding compounds – biochemical, small-molecule microarray, 635/667 nm fluorescence, primary screen (AID 1151).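 Also: Shh protein binding to compounds spotted on small-molecule microarray slides; score combines spot fluorescence intensity with signal-to-noise across triplicate slides.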 The following applies: 635 nm fluorescence, higher = more signal.
Assay [11] is described as follows: optical density shifts of acrAB sulA E. coli – strain DRC41, OD650, 48 h, E. coli filamentation inducer project, primary screen (AID 1152).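 Also: E. coli MC1000 strain DRC41 lacking acrAB efflux pump and sulA.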 The conditions noted are these: higher = more signal, called active from +8 up or from −8 down.
Assay [12] in a line: probe aLefty1 binding on compound microarray – biochemical, small-molecule microarray, 635/667 nm fluorescence, primary screen (AID 1153).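 Also: score merges spot fluorescence with signal-to-noise ratio from the scanned slide images.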 The following applies: higher = more signal.
The nature of assay [13]: plasmodial surface anion channel blockers, osmotic lysis – cell-based, P. falciparum Indochina, OD700, 1 h, primary screen (AID 1154). The following applies: P. falciparum Indochina infected RBC osmotic lysis, higher = more signal, called active from +8 up or from −8 down.
Assay [14] can be described thus: plasmodial surface anion channel blockers, osmotic lysis – cell-based, P. falciparum Indochina, OD700, 2 h, primary screen (AID 1155).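 Also: lysis reports solute entry through the parasite surface anion channel PSAC.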 The conditions noted are these: P. falciparum Indochina infected erythrocytes, higher = more signal, called active from +8 up or from −8 down.
Assay [15] is described as follows: changes in parasitized red cell lysis, either direction – P. falciparum Indochina, OD700, 3 h, PSAC antagonist project, primary screen (AID 1156). The following applies: P. falciparum-infected erythrocytes, osmotic lysis, higher = more signal, called active from +8 up or from −8 down.
Assay [16] can be described thus: plasmodial surface anion channel blockers, osmotic lysis – cell-based, P. falciparum Indochina, OD700, 18 h, primary screen (AID 1157). The conditions noted are these: P. falciparum Indochina infected erythrocytes, osmotic lysis OD700, 18 h; higher = more signal, called active from +8 up or from −8 down.
Assay [17] can be described thus: S6 kinase pathway phospho-S6 level changes – cell-based, A549, cytoblot, luminescence, serum-stimulated, primary screen (AID 1158).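 Also: serum-stimulated A549 lung adenocarcinoma cells; signal is phosphorylated S6 detected by cytoblot immunostaining with HRP secondary.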 The following applies: 5 h, higher = more signal.
Assay [18] concerns the target NADPH oxidase 2 (Homo sapiens) (UniProt P04839). As to the kind of experiment: compounds shifting NOX2 Amplex Red fluorescence – cell-based, HEK293-NOX2, PMA-stimulated, NOX inhibitor project, primary screen (AID 1159). Also: test concentration not given here. The conditions noted are these: 45 min, higher = more signal, called active from +8 up or from −8 down.
The target of assay [19] is NADPH oxidase 4 (Homo sapiens) (UniProt Q9NPH5). As to the kind of experiment: compounds shifting NOX4 Amplex Red fluorescence – cell-based, HEK293-NOX4, tetracycline-induced, NOX inhibitor project, primary screen (AID 1160). The following applies: HEK293-NOX4, Amplex Red H2O2 fluorescence, 45 min; higher = more signal, called active from +8 up or from −8 down.
NADPH oxidase 4 (Homo sapiens), sequence (Q9NPH5 whole entry, looked up): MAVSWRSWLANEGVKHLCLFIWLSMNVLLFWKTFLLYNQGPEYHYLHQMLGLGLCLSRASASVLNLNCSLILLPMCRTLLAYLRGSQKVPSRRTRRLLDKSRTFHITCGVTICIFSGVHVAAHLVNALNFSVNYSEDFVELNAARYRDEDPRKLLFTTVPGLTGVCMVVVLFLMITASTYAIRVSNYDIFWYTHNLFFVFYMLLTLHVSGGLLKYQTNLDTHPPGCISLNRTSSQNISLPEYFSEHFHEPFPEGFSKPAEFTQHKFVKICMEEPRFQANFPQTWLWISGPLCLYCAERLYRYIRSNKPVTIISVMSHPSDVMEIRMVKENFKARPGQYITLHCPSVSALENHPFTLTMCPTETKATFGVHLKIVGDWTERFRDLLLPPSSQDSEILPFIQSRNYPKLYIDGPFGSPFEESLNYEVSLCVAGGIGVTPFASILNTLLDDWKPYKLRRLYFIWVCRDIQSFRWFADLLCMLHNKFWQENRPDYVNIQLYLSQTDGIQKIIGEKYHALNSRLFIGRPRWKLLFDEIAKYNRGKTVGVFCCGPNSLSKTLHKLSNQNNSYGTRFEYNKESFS
The target of assay [20] is NADPH oxidase 5 (Homo sapiens) (UniProt Q96PH1). Briefly: compounds shifting NOX5 Amplex Red fluorescence – cell-based, HEK293-NOX5, NOX inhibitor project, primary screen (AID 1161). The conditions noted are these: HEK293-NOX5, ionomycin, 45 min, higher = more signal.
NADPH oxidase 5 (Homo sapiens), sequence (Q96PH1 whole entry, looked up): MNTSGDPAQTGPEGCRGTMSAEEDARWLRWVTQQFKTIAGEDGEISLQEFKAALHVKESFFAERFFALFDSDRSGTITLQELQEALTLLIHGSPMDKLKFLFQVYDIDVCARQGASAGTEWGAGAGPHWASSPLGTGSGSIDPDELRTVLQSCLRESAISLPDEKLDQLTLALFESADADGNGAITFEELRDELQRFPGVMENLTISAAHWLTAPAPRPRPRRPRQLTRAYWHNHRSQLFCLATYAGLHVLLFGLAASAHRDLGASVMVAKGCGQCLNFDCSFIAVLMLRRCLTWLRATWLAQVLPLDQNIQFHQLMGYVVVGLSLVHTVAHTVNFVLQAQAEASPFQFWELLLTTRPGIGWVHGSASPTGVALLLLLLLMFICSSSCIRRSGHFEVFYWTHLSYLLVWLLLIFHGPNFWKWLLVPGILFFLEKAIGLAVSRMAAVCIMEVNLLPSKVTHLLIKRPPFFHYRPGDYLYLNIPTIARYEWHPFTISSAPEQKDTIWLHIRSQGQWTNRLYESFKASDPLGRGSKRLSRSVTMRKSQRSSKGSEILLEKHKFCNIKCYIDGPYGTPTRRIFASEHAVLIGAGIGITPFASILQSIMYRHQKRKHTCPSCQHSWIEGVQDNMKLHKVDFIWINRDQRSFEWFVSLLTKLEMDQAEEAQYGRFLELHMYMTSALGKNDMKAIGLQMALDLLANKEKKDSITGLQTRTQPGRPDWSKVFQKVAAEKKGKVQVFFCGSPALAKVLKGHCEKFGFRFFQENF

SMILES strings stand for the structures. Calls of active or inactive are those of the source. Unless noted, no rule for the calls is given here.

NADPH oxidase 2 (Homo sapiens), sequence (P04839 whole entry, looked up): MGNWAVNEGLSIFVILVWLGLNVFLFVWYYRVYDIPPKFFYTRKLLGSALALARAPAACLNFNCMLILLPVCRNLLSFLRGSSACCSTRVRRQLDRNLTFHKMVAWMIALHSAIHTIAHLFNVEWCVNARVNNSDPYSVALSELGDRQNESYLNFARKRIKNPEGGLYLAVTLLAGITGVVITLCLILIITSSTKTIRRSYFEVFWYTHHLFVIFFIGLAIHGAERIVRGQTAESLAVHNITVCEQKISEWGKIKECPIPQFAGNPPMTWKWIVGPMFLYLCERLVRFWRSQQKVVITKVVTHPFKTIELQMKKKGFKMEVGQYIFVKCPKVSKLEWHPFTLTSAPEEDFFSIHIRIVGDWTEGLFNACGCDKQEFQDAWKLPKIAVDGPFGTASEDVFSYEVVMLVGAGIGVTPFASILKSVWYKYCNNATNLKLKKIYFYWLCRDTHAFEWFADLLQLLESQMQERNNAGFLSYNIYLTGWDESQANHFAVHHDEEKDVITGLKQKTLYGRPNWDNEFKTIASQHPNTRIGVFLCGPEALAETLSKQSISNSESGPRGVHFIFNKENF

On to `CCS[C@H]1[C@@H](C(=O)O)[C@H](c2ccc(C)cc2)N(S(=O)(=O)c2ccc(C)cc2)[C@@H]1CC`, for which the composite z-score is 0.261 in assay [1]; 0.68 in assay [6]; 0.206 in [7]; -0.0832 with Torsin-1A (Homo sapiens) [8]; 0.477 with Torsin-1A (Homo sapiens) [9]; -0.7 in assay [10]. For the same molecule, the composite z-score in assay [12] is 0.157. The z-score in assay [2] was -0.0715 (inactive); in assay [3], -0.54 (inactive); in assay [4], -0.928 (inactive); in assay [5] it was -0.334 (inactive); in assay [11], 0.409 (inactive); in [13], 1.56 (inactive). Besides, the z-score in assay [14] is 1.02 (inactive); in [15], -0.129 (inactive); in [16], 0.831 (inactive); in [17], -0.0726; in [18] it was 0.983 (inactive); in assay [19], -0.149 (inactive). The z-score in assay [20] is 0.271.

`O=C1O[C@@H](c2ccccc2)[C@@H](c2ccccc2)N2[C@@H](c3ccccc3OCCO)[C@]3(C(=O)Nc4ccccc43)[C@@H](C(=O)Nc3nc4ccccc4s3)[C@H]12`: the composite z-score was found to be 0.371 in assay [1]; 1.9 in [6]; 0.286 in [7]; 0.469 in the assay with Torsin-1A (Homo sapiens) [8]; 0.972 with Torsin-1A (Homo sapiens) [9]; 2.03 in [10]. In [12], this molecule showed a composite z-score of 1.14. The z-score is -5.91 (inactive) in assay [2]; -0.311 (inactive) in assay [3]; 0.568 (inactive) in [4]; 3.07 (inactive) in assay [5]; 0.533 (inactive) in assay [11]; 2.02 (inactive) in assay [13]. Further, the z-score in assay [14] was 1.59 (inactive); in assay [15] it was 0.0197 (inactive); in assay [16], -1.52 (inactive); in [17], 1.53; in assay [18], 0.188 (inactive); in assay [19] it was -0.547 (inactive). In addition, in [20], the z-score is -1.6.

For the molecule `CC(C)N1C(=O)c2ccccc2[C@](C)(C(=O)NCCN2CCOCC2)[C@@H]1c1ccc(CO)cc1`, the composite z-score is -0.568 in assay [1]; -0.854 in assay [6]; -0.0719 in assay [7]; 0.0436 in the assay with Torsin-1A (Homo sapiens) [8]; 0.212 with Torsin-1A (Homo sapiens) [9]; -0.776 in assay [10]. Moreover, the composite z-score in [12] is 0.0451. Besides, the z-score in assay [2] was 0.0068 (inactive); in assay [3], 0.358 (inactive); in assay [4], 0.585 (inactive); in assay [5] it was -0.875 (inactive); in [11], -0.469 (inactive); in assay [13] it was 2.19 (inactive). Also, the z-score is 0.0259 (inactive) in [14]; 0.914 (inactive) in assay [15]; 0.426 (inactive) in assay [16]; -0.522 in assay [17]; 1.05 (inactive) in assay [18]; 0.627 (inactive) in assay [19]. The z-score in assay [20] stood at 0.283.

On to `C=C(COC)/C(=C/C[C@@H](OC(C)=O)c1ccc(OCCO)cc1)c1cnc2ccccc2c1`, for which the composite z-score was 0.837 in [1]; 1.36 in [6]; -0.0403 in [7]; -0.148 with Torsin-1A (Homo sapiens) [8]; 0.647 with Torsin-1A (Homo sapiens) [9]; 1.75 in assay [10]. This molecule also registered a composite z-score in assay [12] of 0.127. In addition, the z-score in [2] was -2.22 (inactive); in assay [3], -0.826 (inactive); in assay [4], 3.77 (inactive); in [5] it was -0.861 (inactive); in assay [11], 2.11 (inactive); in assay [13] it was 20.2 (active). In addition, the z-score in [14] is 3.53 (inactive); in assay [15], 0.844 (inactive); in assay [16], -0.282 (inactive); in assay [17], 1.81; in [18] it was -2.04 (inactive); in assay [19], -0.287 (inactive). In addition, in assay [20], the z-score is -1.08.

As to `Cc1ccc(N2C(=O)c3ccccc3[C@@H](C(=O)NC3CC3)[C@@H]2c2ccc(CO)cc2)nc1`, the composite z-score in assay [1] is -0.645; in [6], -1.76; in assay [7], -0.282; with Torsin-1A (Homo sapiens) [8] it was 1.23; with Torsin-1A (Homo sapiens) [9], 0.969; in assay [10] it was -0.958. For the same molecule, the composite z-score in [12] was -0.138. Moreover, the z-score in assay [2] was 0.256 (inactive); in assay [3], -0.754 (inactive); in assay [4], -0.062 (inactive); in [5], 0.986 (inactive); in assay [11], -0.0739 (inactive); in assay [13], 1.92 (inactive). Besides, the z-score in [14] is -0.325 (inactive); in assay [15], 0.62 (inactive); in [16], -0.0389 (inactive); in assay [17], -0.179; in [18] it was 0.355 (inactive); in assay [19] it was -0.647 (inactive). The z-score in [20] was -1.51.

As to `COc1ccc(CCNC(=O)[C@@H]2c3ccccc3C(=O)N(Cc3ccccc3Cl)[C@H]2c2ccc(CO)cc2)cc1`, the composite z-score in assay [1] is 0.177; in assay [6], -0.001; in assay [7], -0.0645; with Torsin-1A (Homo sapiens) [8], 0.25; with Torsin-1A (Homo sapiens) [9] it was 0.0327; in assay [10], -0.214. Also, the composite z-score in assay [12] is -0.0999. Further, the z-score in assay [2] was -0.124 (inactive); in [3] it was 0.603 (inactive); in assay [4] it was 0.701 (inactive); in assay [5], -0.977 (inactive); in assay [11], -0.497 (inactive); in [13] it was 3.59 (inactive). For the same molecule, the z-score in assay [14] is 0.474 (inactive); in [15], 0.209 (inactive); in [16] it was -0.11 (inactive); in assay [17] it was -0.144; in [18], -3.49 (inactive); in [19] it was 0.151 (inactive). For the same molecule, the z-score in assay [20] was -2.46.

Take `CC(=O)n1cc(C(O)C2C=CC3C(=O)N(c4ccccc4)C(=O)C3N2Nc2ccc([N+](=O)[O-])cc2)c2ccccc21` (stereo not given): the composite z-score was 0.199 in assay [1]; 0.808 in assay [6]; -0.0371 in [7]; -0.268 with Torsin-1A (Homo sapiens) [8]; 0.475 with Torsin-1A (Homo sapiens) [9]; -0.0727 in assay [10]. Further, the composite z-score in [12] is 0.272. In addition, the z-score is -0.547 (inactive) in [2]; -0.197 (inactive) in assay [3]; -0.322 (inactive) in [4]; -0.647 (inactive) in [5]; -1.2 (inactive) in assay [11]; 17 (active) in assay [13]. For the same molecule, the z-score in assay [14] is 3.57 (inactive); in assay [15] it was 1.13 (inactive); in assay [16] it was 0.954 (inactive); in [17], -0.75; in [18], -0.808 (inactive); in assay [19] it was -2.56 (inactive). Besides, the z-score in [20] is -1.91.

As for `C=CCN1C(=O)[C@]2(O[C@H](CCn3cc([C@H](O)c4ccccc4)nn3)[C@@H]([Si](C)(C)c3ccc(OC)cc3)[C@@H]2C)c2ccccc21`, the composite z-score in assay [1] is -0.336; in assay [6], -0.957; in assay [7] it was -0.203; with Torsin-1A (Homo sapiens) [8] it was -0.704; with Torsin-1A (Homo sapiens) [9] it was -0.73; in assay [10] it was 0.238. Also, the composite z-score in [12] is -0.0099. Also, the z-score in [2] was -3.87 (inactive); in assay [3] it was -0.151 (inactive); in assay [4] it was 2.23 (inactive); in assay [5], -0.979 (inactive); in assay [11] it was -0.554 (inactive); in [13], 4.6 (inactive). The z-score in [14] is 1.02 (inactive); in assay [15], 0.914 (inactive); in assay [16] it was 0.843 (inactive); in assay [17], 0.256; in [18], 0.952 (inactive); in assay [19], 0.055 (inactive). Also, the z-score in [20] was -0.251.
